Experimental data published in PubChem BioAssay.
For part of these data: Entries with a potency or affinity are not part of this list. Active and inactive are the calls of the source. Unless noted, no rule for the calls is given here.

Assays:
[1] = antimalarial activity against Dd2 strain (AID 2302;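 active = growth inhibition above 50% at the single 2 µM test dose, taken to imply half-maximal potency below 2 µM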;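 also: 0% = DMSO untreated growth and 100% = chloroquine plus artemisinin killed control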); settings: P. falciparum Dd2 in RBCs, LDH growth readout, 72 h; at 2 µM; hits give high values
[2] = human hepatoma cell viability loss – ATP luminescence, cytotoxicity control for P. falciparum antimalarial project, primary screen (AID 2303;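 active = inhibition above 50%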;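 also: 0% = DMSO wells and 100% = digitonin-killed cells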); settings: HepG2 viability, 24-48 h, at 10 µM, hits give high values
[3] = biological target: L-lactate dehydrogenase (Plasmodium falciparum (isolate CDC / Honduras)) (UniProt Q27743); test: PfLDH activity inhibition – cell lysate, 3D7 strain, counter-screen for P. falciparum growth inhibition project (AID 2304);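 also: 0% = vehicle and 100% = reference inhibitor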; settings: P. falciparum 3D7 crude extract, LDH APAD/NBT absorbance; at 2 µM; hits give high values
[4] = inhibition of 3D7 malaria parasite growth – strain 3D7 (AID 2306);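 also: 0% = DMSO wells and 100% = chloroquine plus artemisinin control wells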; settings: P. falciparum 3D7 erythrocytic growth, LDH absorbance, 72 h; at 2 µM; hits give high values
[5] = biological target: Calcium-dependent protein kinase 1 (Plasmodium falciparum (isolate 3D7)) (UniProt P62344); test: PfCDPK1 kinase inhibitors, biochemical, TCAMS library (AID 1159585; cut-off not given, nearly all actives have IC50 up to about 0.98 µM;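 also: inhibitors leave more ATP so luminescence rises with inhibition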); settings: recombinant PfCDPK1, Kinase-Glo ATP depletion luminescence
[6] = biological target: Plasmodium falciparum protein kinase 6 (PK6, PF3D7_1337100) (UniProt Q8IDW1); test: PfPK6 kinase inhibitors, biochemical, TCAMS library (AID 1159586); settings: recombinant PfPK6, Kinase-Glo ATP depletion luminescence
[7] = biological target: Protein kinase 7 (PK7), Plasmodium falciparum 3D7 (PF3D7_0213400) (UniProt Q7YTF7); test: inhibition of Plasmodium PK7 catalytic activity – biochemical, TCAMS antimalarial set, Kinase-Glo luminescence (AID 1159587); settings: recombinant PfPK7, Kinase-Glo ATP depletion luminescence
[8] = biological target: Calcium-dependent protein kinase 4 (Plasmodium falciparum (isolate 3D7)) (UniProt Q8IBS5); test: PfCDPK4 kinase inhibitors, biochemical, TCAMS library (AID 1159588; cut-off not given, nearly all actives have IC50 up to about 0.91 µM); settings: recombinant PfCDPK4, Kinase-Glo ATP depletion luminescence
Sequence of Calcium-dependent protein kinase 4 (Plasmodium falciparum (isolate 3D7)) (Q8IBS5 whole entry, looked up): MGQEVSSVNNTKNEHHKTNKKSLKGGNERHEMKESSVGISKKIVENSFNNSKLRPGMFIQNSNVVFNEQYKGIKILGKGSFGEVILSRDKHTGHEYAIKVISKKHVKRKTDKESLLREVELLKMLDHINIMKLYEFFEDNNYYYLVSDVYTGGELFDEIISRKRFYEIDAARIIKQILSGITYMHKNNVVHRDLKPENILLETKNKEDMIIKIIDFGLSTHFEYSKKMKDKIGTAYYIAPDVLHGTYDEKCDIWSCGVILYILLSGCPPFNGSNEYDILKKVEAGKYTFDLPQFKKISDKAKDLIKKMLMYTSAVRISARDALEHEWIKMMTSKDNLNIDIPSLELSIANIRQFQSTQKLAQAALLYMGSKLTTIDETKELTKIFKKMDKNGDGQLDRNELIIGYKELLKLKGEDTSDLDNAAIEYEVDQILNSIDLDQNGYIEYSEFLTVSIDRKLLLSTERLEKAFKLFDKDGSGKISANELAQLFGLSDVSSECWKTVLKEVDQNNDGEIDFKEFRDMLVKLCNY

Sequence of Protein kinase 7 (PK7), Plasmodium falciparum 3D7 (PF3D7_0213400) (Q7YTF7 1-343): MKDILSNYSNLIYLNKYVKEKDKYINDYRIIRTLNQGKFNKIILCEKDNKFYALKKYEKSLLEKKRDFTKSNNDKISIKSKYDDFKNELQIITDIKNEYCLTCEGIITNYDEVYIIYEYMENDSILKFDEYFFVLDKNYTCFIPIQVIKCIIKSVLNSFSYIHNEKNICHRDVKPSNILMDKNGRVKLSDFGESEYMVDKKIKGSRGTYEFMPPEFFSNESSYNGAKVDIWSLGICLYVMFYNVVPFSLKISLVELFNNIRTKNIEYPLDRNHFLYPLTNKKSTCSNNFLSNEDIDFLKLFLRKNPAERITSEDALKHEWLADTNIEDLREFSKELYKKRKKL
Sequence of L-lactate dehydrogenase (Plasmodium falciparum (isolate CDC / Honduras)) (Q27743 whole entry, looked up): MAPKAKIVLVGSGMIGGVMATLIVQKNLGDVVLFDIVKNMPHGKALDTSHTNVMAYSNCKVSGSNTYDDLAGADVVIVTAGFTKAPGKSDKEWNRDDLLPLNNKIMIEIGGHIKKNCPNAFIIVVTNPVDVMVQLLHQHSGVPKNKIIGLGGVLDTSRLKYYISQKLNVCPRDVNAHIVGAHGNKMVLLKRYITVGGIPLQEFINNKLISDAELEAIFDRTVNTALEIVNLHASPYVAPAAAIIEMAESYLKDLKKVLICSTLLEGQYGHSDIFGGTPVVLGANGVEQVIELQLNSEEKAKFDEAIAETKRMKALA
Sequence of Plasmodium falciparum protein kinase 6 (PK6, PF3D7_1337100) (Q8IDW1 1-305): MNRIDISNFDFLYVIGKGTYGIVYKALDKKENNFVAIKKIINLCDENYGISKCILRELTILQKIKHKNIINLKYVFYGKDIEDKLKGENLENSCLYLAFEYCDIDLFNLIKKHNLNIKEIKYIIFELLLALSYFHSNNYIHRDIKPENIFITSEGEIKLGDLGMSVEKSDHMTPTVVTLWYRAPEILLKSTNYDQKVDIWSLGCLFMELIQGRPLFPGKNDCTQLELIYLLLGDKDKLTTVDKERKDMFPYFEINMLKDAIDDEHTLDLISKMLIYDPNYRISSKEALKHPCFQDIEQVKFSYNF
Sequence of Calcium-dependent protein kinase 1 (Plasmodium falciparum (isolate 3D7)) (P62344 whole entry, looked up): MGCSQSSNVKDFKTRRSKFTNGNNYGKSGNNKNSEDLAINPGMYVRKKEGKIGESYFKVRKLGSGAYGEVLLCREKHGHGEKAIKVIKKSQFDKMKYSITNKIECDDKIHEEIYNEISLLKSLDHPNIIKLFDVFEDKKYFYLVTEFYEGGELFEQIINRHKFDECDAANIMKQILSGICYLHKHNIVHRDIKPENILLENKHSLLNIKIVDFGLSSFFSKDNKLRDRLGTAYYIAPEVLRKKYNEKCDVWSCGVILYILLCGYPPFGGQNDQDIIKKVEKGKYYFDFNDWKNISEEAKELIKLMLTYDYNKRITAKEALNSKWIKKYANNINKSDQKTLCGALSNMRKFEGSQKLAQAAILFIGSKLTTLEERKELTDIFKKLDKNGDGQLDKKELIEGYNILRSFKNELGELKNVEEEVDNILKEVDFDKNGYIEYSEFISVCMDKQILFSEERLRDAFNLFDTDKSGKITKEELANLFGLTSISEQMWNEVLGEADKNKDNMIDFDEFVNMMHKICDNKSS

Cc1cc(N2CCCC2)nc(Nc2ccc(NC(=O)Cc3ccccc3)cc2)n1
inactive: inhibition [3] -4% | outcome [5] | outcome [6] | outcome [7] | outcome [8]
active: growth inhibition [1] 72% | inhibition [2] 71% | growth inhibition [4] 102%

CN(C)S(=O)(=O)c1ccc(Nc2nc(NCCC3C=NC=N3)nc3cc[nH]c(=O)c23)cc1 (stereo not drawn)
active: growth inhibition [1] 63% | growth inhibition [4] 96%
inactive: inhibition [2] 8% | inhibition [3] 2% | outcome [5] | outcome [6] | outcome [7] | outcome [8]

COC(=O)c1ccc(CCC(C)NCC(O)c2cccc(C(F)(F)F)c2)cc1 (stereo not drawn)
active: growth inhibition [1] 99% | growth inhibition [4] 99%
inactive: inhibition [2] 16% | inhibition [3] -7% | outcome [5] | outcome [6] | outcome [7] | outcome [8]

O=C(Nc1cccc(N2CCC(NCCCn3ccnc3)CC2)c1)c1cccc(C(F)(F)F)c1
inactive: growth inhibition [1] 2% | inhibition [2] 8% | inhibition [3] 3% | outcome [5] | outcome [6] | outcome [7] | outcome [8]
active: growth inhibition [4] 101%

Cn1cnc(-c2ccc3c(c2)CCN(CCC2CCC(NC(=O)/C=C/c4ccc(F)cc4)CC2)CC3)c1 (stereo not drawn)
active: growth inhibition [4] 90%
inactive: growth inhibition [1] 18% | inhibition [2] 26% | inhibition [3] 4% | outcome [5] | outcome [6] | outcome [7] | outcome [8]

COC(=O)c1cccc(CNCc2ccc(-c3ccc(-c4nc5ccc(C(F)(F)F)cc5[nH]4)s3)cc2)c1
active: growth inhibition [1] 96% | growth inhibition [4] 101%
inactive: inhibition [2] 34% | inhibition [3] -2% | outcome [5] | outcome [6] | outcome [7] | outcome [8]

N#Cc1ccc(-c2ccc(C(=O)NCCCCN3CCC(c4cn(CCCO)c5ccccc45)CC3)cc2)cc1
active: growth inhibition [1] 56% | growth inhibition [4] 98%
inactive: inhibition [2] 31% | inhibition [3] -2% | outcome [5] | outcome [6] | outcome [7] | outcome [8]

Cc1cc(S(=O)(=O)N2CCCCC(c3ccc(C(F)(F)F)cc3)=N2)c(Cl)cc1Cl
inactive: inhibition [2] 17% | inhibition [3] 0% | outcome [5] | outcome [6] | outcome [7] | outcome [8]
active: growth inhibition [1] 97% | growth inhibition [4] 97%

CC(C)CCNCc1ccc(OCc2ccccc2COc2ccc(CNCCC(C)C)cc2I)c(I)c1
active: growth inhibition [1] 78% | inhibition [2] 99% | growth inhibition [4] 101%
inactive: inhibition [3] 0% | outcome [5] | outcome [6] | outcome [7] | outcome [8]

Nc1ncc(-c2ccccc2)cc1-c1cccc2ncccc12
active: growth inhibition [1] 99% | inhibition [2] 82% | growth inhibition [4] 97%
inactive: inhibition [3] -2% | outcome [5] | outcome [6] | outcome [7] | outcome [8]

CC(C)N(Cc1ccc(-c2ccc(C(F)(F)F)cc2)cc1)C(=O)Cn1c(SCc2cccc(F)c2F)cc(=O)c2cc(CN3CCCCC3)ccc21
inactive: inhibition [3] -8% | outcome [5] | outcome [6] | outcome [7] | outcome [8]
active: growth inhibition [1] 59% | inhibition [2] 97% | growth inhibition [4] 103%

CC(C)(C)C1CC(=O)C[C@@H]2C(=O)N(C3CCCCC3)C(=O)[C@H]12 (stereo partly drawn)
active: growth inhibition [4] 97%
inactive: growth inhibition [1] 27% | inhibition [2] -2% | inhibition [3] -2% | outcome [5] | outcome [6] | outcome [7] | outcome [8]

CC(=O)Nc1cccc(C(=O)Nc2ccc(-c3cccc(-c4nc5c(C)cccc5[nH]4)c3)cc2)c1
active: growth inhibition [1] 50% | inhibition [2] 86% | growth inhibition [4] 100%
inactive: inhibition [3] -4% | outcome [5] | outcome [6] | outcome [7] | outcome [8]

CC(C)Cn1c(Sc2ccc(C#N)c([N+](=O)[O-])c2)nnc1-c1ccccc1Cl
active: growth inhibition [4] 93%
inactive: growth inhibition [1] 46% | inhibition [2] 18% | inhibition [3] 2% | outcome [5] | outcome [6] | outcome [7] | outcome [8]

O=C(Nc1ccc(-c2nc3ccccc3[nH]2)cc1)c1ccc(S(=O)(=O)N2CCCCCC2)cc1
inactive: growth inhibition [1] 21% | inhibition [2] 8% | inhibition [3] -6% | outcome [5] | outcome [6] | outcome [7] | outcome [8]
active: growth inhibition [4] 97%

COc1cccc(C2CCCN(CCCCNC(=O)c3ccc(NC(=O)c4ccc(Cl)cc4)cc3)C2)c1 (stereo not drawn)
active: growth inhibition [4] 95%
inactive: growth inhibition [1] 6% | inhibition [2] 24% | inhibition [3] -2% | outcome [5] | outcome [6] | outcome [7] | outcome [8]

O=C(N[C@@H](CC1CCCCC1)C(=O)NCCN1CCOCC1)c1ccc(O)c(-c2ccc(Cl)c(Cl)c2)c1
inactive: inhibition [2] -3% | inhibition [3] 3% | outcome [5] | outcome [6] | outcome [7] | outcome [8]
active: growth inhibition [1] 99% | growth inhibition [4] 97%

CN(C)c1ccc(C=CC(=O)NC(=O)c2ccccc2O)cc1
active: growth inhibition [1] 97% | growth inhibition [4] 92%
inactive: inhibition [2] 6% | inhibition [3] -1% | outcome [5] | outcome [6] | outcome [7] | outcome [8]

O=C(NC1CC1)c1ccc(N2CCN(Cc3ccc(Cl)cc3)CC2)nc1
active: growth inhibition [1] 81% | growth inhibition [4] 84%
inactive: inhibition [2] 16% | inhibition [3] 3% | outcome [5] | outcome [6] | outcome [7] | outcome [8]

CN1CCN(c2ccnc3ccc(NC(=O)Nc4ccc(-c5ccccc5)cc4)cc23)CC1
active: growth inhibition [4] 99%
inactive: growth inhibition [1] 41% | inhibition [2] -10% | inhibition [3] -7% | outcome [5] | outcome [6] | outcome [7] | outcome [8]

N#Cc1ccc(-c2ccc(C(=O)NCCCCN3CCC(c4nc5ccccc5[nH]4)CC3)cc2)cc1
active: growth inhibition [4] 92%
inactive: growth inhibition [1] 13% | inhibition [2] 43% | inhibition [3] 4% | outcome [5] | outcome [6] | outcome [7] | outcome [8]

COc1ccc2ccccc2c1CCCCN1CCN(CC(c2ccc(F)cc2)N2CCC2)CC1 (stereo not drawn)
active: growth inhibition [1] 51% | inhibition [2] 51% | growth inhibition [4] 98%
inactive: inhibition [3] 9% | outcome [5] | outcome [6] | outcome [7] | outcome [8]

CCn1ccc2c3c(N)nc(N)nc3ccc21
active: inhibition [2] 61% | growth inhibition [4] 99%
inactive: growth inhibition [1] 2% | inhibition [3] 6% | outcome [5] | outcome [6] | outcome [7] | outcome [8]

CCCCN(CCCC)C(=NCCCCCCN=C(/N=C(/N)Nc1ccc(Cl)cc1)N(CCCC)CCCC)/N=C(/N)Nc1ccc(Cl)cc1
active: growth inhibition [1] 72% | growth inhibition [4] 81%
inactive: inhibition [2] -1% | inhibition [3] -5% | outcome [5] | outcome [6] | outcome [7] | outcome [8]

COc1ccc(-c2nc(NCc3ccccc3)c3cc(OC)c(OC)cc3n2)cc1
inactive: inhibition [2] 15% | inhibition [3] -1% | outcome [5] | outcome [6] | outcome [7] | outcome [8]
active: growth inhibition [1] 100% | growth inhibition [4] 101%

CC(=O)Nc1ccc2[nH]cc(C3CCN(CCC4CCN(C(=O)/C=C/c5ccc(Cl)c(Cl)c5)CC4)CC3)c2c1
active: growth inhibition [4] 95%
inactive: growth inhibition [1] 7% | inhibition [2] 13% | inhibition [3] 4% | outcome [5] | outcome [6] | outcome [7] | outcome [8]

CCNC(=O)Nc1cccc(-c2cccc(-c3nc4c(C)cccc4[nH]3)c2)c1
inactive: growth inhibition [1] 31% | inhibition [2] 7% | inhibition [3] 4% | outcome [5] | outcome [6] | outcome [7] | outcome [8]
active: growth inhibition [4] 85%

Cc1ccc2[nH]c3c(NCCCN4CCOCC4)ncnc3c2c1
active: growth inhibition [4] 101%
inactive: growth inhibition [1] 9% | inhibition [2] -1% | inhibition [3] -3% | outcome [5] | outcome [6] | outcome [7] | outcome [8]

COC(=O)c1ccccc1N1CCN(CCCCNC(=O)c2ccc(NC(=O)c3cc(Cl)cc(Cl)c3)cc2)CC1
inactive: growth inhibition [1] 42% | inhibition [2] 20% | inhibition [3] 0% | outcome [5] | outcome [6] | outcome [7] | outcome [8]
active: growth inhibition [4] 100%

O=S(=O)(NCCN1CCCC1)c1ccc(-c2cccc(CNCc3ccc(F)cc3)c2)s1
inactive: inhibition [2] 48% | inhibition [3] 4% | outcome [5] | outcome [6] | outcome [7] | outcome [8]
active: growth inhibition [1] 50% | growth inhibition [4] 99%

O=C(COc1ccccc1)Nn1cnc2ccccc21
inactive: growth inhibition [1] -3% | inhibition [2] 2% | inhibition [3] 3% | outcome [5] | outcome [6] | outcome [7] | outcome [8]
active: growth inhibition [4] 91%

Cc1ccc(C2(C)CN(CCCOc3cccc(-c4ccc(C(=O)NC(C)C)cc4)c3)CCO2)cc1 (stereo not drawn)
inactive: inhibition [2] 15% | inhibition [3] 0% | outcome [5] | outcome [6] | outcome [7] | outcome [8]
active: growth inhibition [1] 89% | growth inhibition [4] 93%

COc1ccc2ncc(C#N)c(CCN3CCC(NCc4cnc5c(c4)OCCO5)CC3)c2n1
inactive: growth inhibition [1] 24% | inhibition [2] 3% | inhibition [3] -3% | outcome [5] | outcome [6] | outcome [7] | outcome [8]
active: growth inhibition [4] 91%

COc1cccc2cc(C(=O)N[C@@H](CC(C)C)C(=O)N[C@H](/C=N/NC(=O)OC(C)(C)C)Cc3ccccc3)oc12
inactive: inhibition [2] 11% | inhibition [3] 0% | outcome [5] | outcome [6] | outcome [7] | outcome [8]
active: growth inhibition [1] 88% | growth inhibition [4] 99%

CN(CCCNCc1cccc2ccccc12)CCCNCc1cccc2ccccc12
inactive: inhibition [3] -3% | outcome [5] | outcome [6] | outcome [7] | outcome [8]
active: growth inhibition [1] 94% | inhibition [2] 93% | growth inhibition [4] 100%

NC(=O)C1CCN(Cc2cccc(-c3cccc(-c4nc5ccc(F)cc5[nH]4)c3)c2)CC1
active: growth inhibition [4] 100%
inactive: growth inhibition [1] 7% | inhibition [2] 15% | inhibition [3] 3% | outcome [5] | outcome [6] | outcome [7] | outcome [8]
